Laboratory results as given in PubChem BioAssay AID1159580 (chemical genetic matrix, 2015).
Several values for one entry are separate records, joined by “and”; a condition that tells them apart may be missing. Identical values can stand only once. The campaign covered roughly 5,500 compounds. About 2,000 (36%) were called active. About 18% were inconclusive and are not listed. No stated cut-off is given here; in the data, active means normalized growth mostly below about 0.91 (no sharp cut-off); inconclusive means no clear call, values can overlap the other calls; inactive means mostly above about 0.92. This is one part of the list.

Test: chemical genetic growth profiling, strain panel (AID 1159580);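 further: tested at 20 µM; growth read once vehicle control cultures reached saturation at 30 °C; 1 = growth at the plate median or of vehicle wells; lower values mean less growth of the strain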
Settings: S. cerevisiae deletion strains, growth OD

Measured: normalized growth

CCCc1nc2c(C)cc(-c3nc4ccccc4n3C)cc2n1Cc1ccc(-c2ccccc2C(=O)O)cc1
inactive: locus YAL013W, strain DEP1, hits give low values 1.01 | locus YAL021C, strain ccr4, hits give low values 1.02 | locus YAL026C, strain drs2, hits give low values 1 | locus YAL030W, strain snc1, hits give low values 1.01 | locus YBL061C, strain skt5, hits give low values 1.01 | locus YBR009C, strain hhf1, hits give low values 1.01 | locus YBR021W, strain FUR4, hits give low values 0.992 | locus YBR023C, strain chs3, hits give low values 1.01 | locus YBR171W, strain sec66, hits give low values 1.02 | locus YBR229C, strain ROT2, hits give low values 1 | locus YBR231C, strain swc5, hits give low values 1.02 | locus YBR279W, strain paf1, hits give low values 1.01 | locus YCL011C, strain gbp2, hits give low values 1.01 | locus YCL016C, strain dcc1, hits give low values 1 | locus YCL029C, strain bik1, hits give low values 1.01 | locus YCL069W, strain vba3, hits give low values 1.02 | locus YCR088W, strain abp1, hits give low values 1.02 | locus YDL005C, strain med2, hits give low values 1.02 | locus YDL035C, strain GPR1, hits give low values 0.98 | locus YDL040C, strain nat1, hits give low values 1.01 | locus YDL074C, strain BRE1, hits give low values 0.997 | locus YDL101C, strain DUN1, hits give low values 0.999 | locus YDL134C, strain PPH21, hits give low values 1 | locus YDL185W, strain tfp1, hits give low values 1.01 | locus YDL192W, strain arf1, hits give low values 1.02 | locus YDR001C, strain nth1, hits give low values 1.02 | locus YDR069C, strain doa4, hits give low values 1.03 | locus YDR101C, strain arx1, hits give low values 0.989 | locus YDR137W, strain rgp1, hits give low values 0.975 | locus YDR150W, strain NUM1, hits give low values 1.01 | locus YDR159W, strain sac3, hits give low values 0.978 | locus YDR162C, strain NBP2, hits give low values 1.01 | locus YDR195W, strain ref2 1.06 | locus YDR297W, strain sur2, hits give low values 1.01 | locus YDR318W, strain mcm21, hits give low values 1 | locus YDR334W, strain swr1, hits give low values 1.02 | locus YDR335W, strain msn5, hits give low values 1.03 | locus YDR388W, hits give low values 1.02 | locus YDR392W, strain spt3, hits give low values 0.829 | locus YDR502C, strain sam2, hits give low values 1 | locus YEL003W, strain gim4, hits give low values 1.02 | locus YEL037C, strain rad23, hits give low values 1.02 | locus YEL061C, strain CIN8 (second series), hits give low values 1.02 | locus YEL061C, strain CIN8, hits give low values 1.01 | locus YER015W, strain faa2, hits give low values 1.01 | locus YER016W, strain bim1, hits give low values 1.01 | locus YER110C, hits give low values 1.02 | locus YER111C, strain swi4, hits give low values 1.01 | locus YER155C, strain BEM2 (second series), hits give low values 0.926 | locus YER155C, strain BEM2, hits give low values 1 | locus YER167W, strain BCK2, hits give low values 0.998 | locus YFR010W, strain ubp6, hits give low values 1.03 | locus YGL078C, strain dbp3, hits give low values 1.01 | locus YGL086W, strain mad1, hits give low values 0.988 | locus YGL167C, strain pmr1, hits give low values 1.02 | locus YGL173C, strain kem1, hits give low values 1.01 | locus YGL227W, strain vid30, hits give low values 1.01 | locus YGL240W, strain doc1, hits give low values 1.01 | locus YGL248W, strain PDE1, hits give low values 0.994 | locus YGL253W, strain hxk2, hits give low values 1.03 | locus YGR078C, strain PAC10, hits give low values 0.997 | locus YGR135W, strain pre9, hits give low values 1.04 | locus YGR229C, strain SMI1, hits give low values 1.01 | locus YGR252W, strain gcn5, hits give low values 0.994 | locus YHR013C, strain ard1, hits give low values 1.04 | locus YHR027C, strain rpn1, hits give low values 1.01 | locus YHR030C, strain SLT2, hits give low values 1 and 0.973 | locus YHR079C, strain IRE1 (second series), hits give low values 0.997 | locus YHR079C, strain IRE1, hits give low values 0.967 | locus YHR094C, strain hxt1, hits give low values 1.01 | locus YHR129C, strain ARP1, hits give low values 0.996 | locus YHR142W, strain chs7, hits give low values 1.03 | locus YHR200W, strain rpn10, hits give low values 1 | locus YIL066C, strain RNR3, hits give low values 0.997 | locus YIL073C, strain SPO22, hits give low values 1.08 | locus YIL125W, strain kgd1, hits give low values 1 | locus YIR030C, strain dcg1, hits give low values 1.01 | locus YJL092W, strain hpr5, hits give low values 1.01 | locus YJL095W, strain BCK1 (second series), hits give low values 1 | locus YJL095W, strain BCK1, hits give low values 0.989 and 0.986 | locus YJL115W, strain asf1, hits give low values 1.01 | locus YJL129C, strain trk1, hits give low values 0.956 | locus YJL134W, strain LCB3, hits give low values 1 | locus YJL154C, strain vps35, hits give low values 1.01 | locus YJL164C, strain tpk1, hits give low values 1 | locus YJL166W, strain qcr8, hits give low values 1.01 | locus YJL168C, strain set2, hits give low values 1 | locus YJL187C, strain SWE1 (second series), hits give low values 0.995 | locus YJL187C, strain SWE1, hits give low values 1.01
